Activity calls are given as the source filed them.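 How the source made its calls, unless noted: active means fluorescence slope higher than the sample average by over 3 SD (cut at about -0.22 in these data, passing the limit was not always enough); inactive means the rest.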
Tests used:
[1] = inhibitors of TNFa-induced NFkB p65 translocation, primary screen, imaging, HUVEC, MLSMR starter and 10KST1 sets (AID 438;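 active means inhibition above 20% together with a positive visual image hit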;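 further: compound added about 3h40 before a 20 min TNFalpha stimulation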;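 on inhibition: signal is the nuclear over cytoplasmic p65 intensity ratio per well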); conditions: HUVEC TNFa-induced p65 nuclear translocation; cell count: measured here: nuclei count (cytotoxicity indicator), at 2.08 µM; inhibition: at 2 µM, stronger effect = higher value, 0% TNFa-plus-vehicle, 100% no-TNFa wells
[2] = reduction of polyQ htt aggregates in cells – imaging, exon1htt(103Q)mCFP cells, high-content imaging, primary screen (AID 483;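 active means visual image review flags a hit and inhibition of aggregation exceeds 20%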;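 further: compound exposure lasted 3 days before fixation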;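 on nuclei count: percent of the per-plate median nuclei count of sample wells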); conditions: exon1htt(103Q)mCFP cell line, aggregate imaging, at 2 µM; inhibition of aggregation: stronger effect = higher value; nuclei count: measured here: cell count, toxicity
[3] = endothelial E-selectin expression blockers – imaging, HUVEC, immunofluorescence, MLSMR starter and 10KST1 sets, primary screen (AID 487;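 active means visually confirmed hit in the image check and inhibition above 20%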;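 on inhibition: signal is fraction of cell area covered by stained E-selectin grains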;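 on nuclei count: 100% = median nuclei count of all wells on the same plate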); conditions: HUVEC TNFalpha-induced E-selectin immunofluorescence imaging, at 2 µM; inhibition: stronger effect = higher value; nuclei count: measured here: cell number, toxicity
[4] = target: Voltage-gated potassium channel subunit beta-2 (Rattus norvegicus) (UniProt P62483); experiment: inhibitors of rat Kvbeta2 reductase activity – biochemical, NADPH fluorescence, primary screen (AID 622); conditions: recombinant KvBeta, 4-cyanobenzaldehyde reduction, at 10 µM, stronger effect = higher value;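 further: slope of raw intensity against log time taken from 70 to 1610 s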
Sequence of Voltage-gated potassium channel subunit beta-2 (Rattus norvegicus) (P62483 whole entry, looked up): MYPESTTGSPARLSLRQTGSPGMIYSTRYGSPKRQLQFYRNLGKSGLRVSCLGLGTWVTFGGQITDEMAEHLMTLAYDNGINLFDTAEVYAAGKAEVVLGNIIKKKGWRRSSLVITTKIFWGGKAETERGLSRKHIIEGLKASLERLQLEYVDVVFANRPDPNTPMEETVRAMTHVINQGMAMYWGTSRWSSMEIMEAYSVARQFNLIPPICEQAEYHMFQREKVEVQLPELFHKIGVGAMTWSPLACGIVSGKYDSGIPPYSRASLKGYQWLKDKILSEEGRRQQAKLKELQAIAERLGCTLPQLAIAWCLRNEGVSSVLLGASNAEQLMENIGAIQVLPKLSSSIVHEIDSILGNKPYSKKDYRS

[5] = target: Voltage-gated potassium channel subunit beta-2 (Rattus norvegicus) (UniProt P62483); experiment: enhancers of rat Kvbeta2 NADPH turnover – biochemical, NADPH fluorescence, primary screen (AID 623;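 active means NADPH fluorescence slope more negative than the mean of all samples by about 3 SD, 99.7% confidence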;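 further: fluorescence intensity change per second fitted from 20 to 320 s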); conditions: Recombinant KvBeta, NADPH fluorescence decrease slope, 10 min; at 10 µM; stronger effect = lower value
[6] = target: Alpha-2C adrenergic receptor (Homo sapiens) (UniProt P18825); experiment: compounds altering alpha2C-coupled GIRK flux – cell-based, HEK293 alpha2C/GIRK1/2, thallium flux, primary screen (AID 624;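 active means fluorescence slope after compound addition differing from the mean of all screened samples at 99.7% confidence, in either direction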;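 further: slope of fluorescence ratio to pre-addition baseline per second over 15 to 24 s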); conditions: thallium flux BTC fluorescence, at 10 µM, actives lie on both sides
Sequence of Alpha-2C adrenergic receptor (Homo sapiens) (P18825 whole entry, looked up): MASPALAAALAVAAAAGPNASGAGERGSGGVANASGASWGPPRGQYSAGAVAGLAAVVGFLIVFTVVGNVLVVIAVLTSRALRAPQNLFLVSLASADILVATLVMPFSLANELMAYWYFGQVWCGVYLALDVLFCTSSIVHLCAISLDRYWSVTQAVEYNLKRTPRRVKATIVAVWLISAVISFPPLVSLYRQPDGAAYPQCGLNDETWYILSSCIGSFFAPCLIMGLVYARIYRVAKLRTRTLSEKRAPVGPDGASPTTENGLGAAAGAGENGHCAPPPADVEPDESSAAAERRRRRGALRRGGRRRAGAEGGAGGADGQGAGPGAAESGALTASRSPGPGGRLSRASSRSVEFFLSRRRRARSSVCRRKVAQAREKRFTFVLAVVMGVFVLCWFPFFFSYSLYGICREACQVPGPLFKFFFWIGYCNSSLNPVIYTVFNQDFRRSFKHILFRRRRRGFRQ

[7] = blockers of RIG-like receptor reporter activation – cell-based, Sendai virus stimulus, luciferase, 10K MLSCN set, TLR/RLR signaling modifier project, primary screen (AID 602276;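 active means inhibition at or above 50% at 10 µM; inactive means inhibition below 50%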;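 further: firefly luciferase from ISG56 promoter only with Renilla not read in this screen; 0% = Sendai virus plus DMSO and 100% = medium plus DMSO without virus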); conditions: HEK293 RL24 IRF3 luciferase reporter, at 10 µM, stronger effect = higher value
[8] = TLR3 IRF3 reporter activation blockers – cell-based, poly I:C stimulus, luciferase, 10K MLSCN set, primary screen (AID 602277;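 active means inhibition of the reporter signal at or above 50%; inactive means inhibition below 50%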); conditions: HEK293-TLR3 RL24 IRF3 luciferase reporter, at 10 µM, stronger effect = higher value

| Compound | cell count [1] | inhibition [1] | inhibition of aggregation [2] | nuclei count [2] [%] | inhibition [3] | nuclei count [3] [%] | fluorescence slope [4] | NADPH fluorescence slope [5] | slope [6] | inhibition [7] | inhibition [8] |
| --- | --- | --- | --- | --- | --- | --- | --- | --- | --- | --- | --- |
| CCOC(=O)Cn1c2c(c(=N)c3ccccc31)CCC2 | 565 | -7.1% (inactive) | -0.7% (inactive) | 106 | 2% (inactive) | 103 | -0.623 (inactive) | -3.1e-05 (inactive) | 0.00442 (inactive) | 16% (inactive) | 20.3% (inactive) |
| COc1cccc(OCC(=O)Nc2ccccc2C(N)=O)c1 | 681 | 0.4% (inactive) | 9.9% (inactive) | 104 | -73.4% (inactive) | 110 | -0.517 (inactive) | 1.4e-05 (inactive) | 0.00589 (inactive) | -50.2% (inactive) | -121% (inactive) |
| Cc1noc(C)c1CSc1nc2cc(S(=O)(=O)N3CCOCC3)ccc2o1 | 515 | -12.1% (inactive) | -33.5% (inactive) | 135 | -52% (inactive) | 118 | -0.478 (inactive) | -0.000262 (inactive) | 0.00432 (inactive) | 16.1% (inactive) | 19.5% (inactive) |
| CN(C)c1nc(N)nc(-c2nc3ccccc3s2)n1 | 824 | -2.1% (inactive) | -13.6% (inactive) | 97.7 | -96.9% (inactive) | 122 | -0.489 (inactive) | -2.4e-05 (inactive) | 0.00639 (inactive) | -26% (inactive) | -41.6% (inactive) |
| Brc1ccc(-c2csc(/N=C/N3CCOCC3)n2)cc1 | 531 | -3.6% (inactive) | -0.1% (inactive) | 97.4 | 13.5% (inactive) | 102 | -0.521 (inactive) | -8.8e-05 (inactive) | 0.00566 (inactive) | -73.1% (inactive) | -171% (inactive) |
| CCOc1ccccc1CNC(=O)CCN1C(=O)COc2ccccc21 | 630 | -1.8% (inactive) | -12.2% (inactive) | 47.7 | -71.5% (inactive) | 94.5 | -0.379 (inactive) | -2.3e-05 (inactive) | 0.00611 (inactive) | 12.2% (inactive) | 2.75% (inactive) |
| COC(=O)c1[nH]c2ccc(C)cc2c1NC(=O)CN1CCCc2ccccc21 | 408 | 3.1% (inactive) | 21.6% (inactive) | 83.4 | -29.9% (inactive) | 106 | -0.39 (inactive) | -4.8e-05 (inactive) | 0.00333 (inactive) | 21.5% (inactive) | 12% (inactive) |
| CC1(C)CC(=O)C(CC2=C(O)CC(C)(C)CC2=O)=C(O)C1 | 628 | -6.7% (inactive) | 15.8% (inactive) | 90.9 | -24.2% (inactive) | 112 | -0.386 (inactive) | -1.3e-05 (inactive) | 0.00397 (inactive) | 7.41% (inactive) | 23.2% (inactive) |
| O=C(NCC(=O)N1CCC(N2CCCCC2)CC1)C1CCCCC1 | 505 | -12% (inactive) | 19.9% (inactive) | 91.8 | 10.2% (inactive) | 91 | -0.481 (inactive) | -0.000128 (inactive) | 0.00598 (inactive) | -3.39% (inactive) | 1.58% (inactive) |
| O=C(NCc1ccco1)c1csc(Nc2ccccc2Cl)n1 | 484 | -6.2% (inactive) | -0.3% (inactive) | 118 | -144% (inactive) | 233 | -0.503 (inactive) | -3.4e-05 (inactive) | 0.0062 (inactive) | -50.5% (inactive) | -12.9% (inactive) |
| C=CCN(C(=O)CNC(=O)c1ccco1)C(C(=O)NC1CCCCC1)c1ccccc1F (stereo not drawn) | 398 | -1.6% (inactive) | 18.6% (inactive) | 106 | 5.7% (inactive) | 101 | -0.612 (inactive) | 1.7e-06 (inactive) | 0.00581 (inactive) | -3.24% (inactive) | 10.3% (inactive) |
| O=C(Nc1ccc(NC(=O)c2ccco2)nc1)c1cccnc1 | 505 | 19.2% (inactive) | -0.5% (inactive) | 93.2 | 1% (inactive) | 89.3 | -0.472 (inactive) | -2.2e-05 (inactive) | 0.00492 (inactive) | -21.2% (inactive) | -50% (inactive) |
| CCN(CC)S(=O)(=O)c1ccc(F)c(C(=O)NCCC(C)C)c1 | 497 | -22% (inactive) | 37.4% (inactive) | 79.2 | -22.3% (inactive) | 99.2 | -0.353 (inactive) | -1.6e-05 (inactive) | 0.00438 (inactive) | -18.3% (inactive) | -20.2% (inactive) |
| Cn1c(C(=O)OCC(=O)NCC2CCCO2)cc2sccc21 (stereo not drawn) | 497 | -1% (inactive) | -7.3% (inactive) | 108 | -79% (inactive) | 107 | -0.451 (inactive) | 9.3e-06 (inactive) | 0.00457 (inactive) | 13.3% (inactive) | 13.1% (inactive) |
| O=C(CN1CCOCC1)N1CCCc2c1c(=O)oc1ccc(OCc3ccccc3)cc21 | 427 | 7.3% (inactive) | 5.6% (inactive) | 109 | -40.7% (inactive) | 109 | -0.589 (inactive) | -4.6e-05 (inactive) | 0.00267 (inactive) | -0.877% (inactive) | 9.59% (inactive) |
| CCCS(=O)(=O)NCCc1cc2cc(C)c(C)cc2[nH]c1=O | 321 | -18.8% (inactive) | 4.2% (inactive) | 84.9 | -16.4% (inactive) | 106 | -0.587 (inactive) | -7.5e-05 (inactive) | 0.0056 (inactive) | 4.21% (inactive) | -4.55% (inactive) |
| COc1ccc(C(C(C(=O)c2ccco2)N2CCOCC2)N2CCOCC2)cc1 (stereo not drawn) | 534 | 5.4% (inactive) | 2.2% (inactive) | 87.8 | 57.2% (inactive) | 91.5 | -0.401 (inactive) | 1.7e-05 (inactive) | 0.0056 (inactive) | 2.32% (inactive) | -5.02% (inactive) |
| CCOC(=O)CN1CC23C=CC(O2)C(C(=O)NC2CCCC2)C3C1=O (stereo not drawn) | 671 | 4.1% (inactive) | 0.3% (inactive) | 99.1 | -66.9% (inactive) | 119 | -0.576 (inactive) | -2.3e-05 (inactive) | 0.00621 (inactive) | 11.3% (inactive) | 29.5% (inactive) |
| CCn1nccc1C(=O)Nc1cc(Cl)ccc1Cl | 633 | 8.3% (inactive) | 6.7% (inactive) | 57.3 | 22.2% (inactive) | 106 | -0.385 (inactive) | -5e-05 (inactive) | 0.00378 (inactive) | 1.68% (inactive) | 15.9% (inactive) |
| O=C(Nc1ccc(N2CCOCC2)cc1)C1CC1 | 344 | 3.5% (inactive) | 25% (inactive) | 83.9 | -16.5% (inactive) | 121 | -0.39 (inactive) | -2.3e-05 (inactive) | 0.00566 (inactive) | 6.17% (inactive) | -13.8% (inactive) |
| CC(=O)NC(=O)NC1CSCC1OC(C)=O (stereo not drawn) | 590 | 1.2% (inactive) | 23.1% (inactive) | 99 | -110% (inactive) | 132 | -0.445 (inactive) | -1.3e-05 (inactive) | 0.00811 (inactive) | 11% (inactive) | 12% (inactive) |
| Cc1nc2c(-c3ccccc3)c(C)nn2c(C)c1CCC(=O)O | 586 | 6.1% (inactive) | 8.1% (inactive) | 73 | -61.1% (inactive) | 103 | -0.492 (inactive) | -2.4e-05 (inactive) | 0.00603 (inactive) | 13.6% (inactive) | 20% (inactive) |
| Cc1cc(=O)n(-c2ccc3ccccc3n2)[nH]1 | 383 | -0.7% (inactive) | -7.3% (inactive) | 89.7 | -37.6% (inactive) | 107 | -0.436 (inactive) | -5.1e-05 (inactive) | 0.00622 (inactive) | 17.4% (inactive) | 9.22% (inactive) |
| COc1ccc(NC(=O)CN(c2cc(C)cc(C)c2)S(=O)(=O)c2c(C)noc2C)cc1OC | 753 | -1.7% (inactive) | -15.7% (inactive) | 116 | -8.7% (inactive) | 117 | -0.551 (inactive) | -2.2e-05 (inactive) | 0.00583 (inactive) | 15.1% (inactive) | 38% (inactive) |
| COc1nc(NCCc2ccc(OC)c(OC)c2)nc(NC(C)(C)CO)n1 | 336 | -1.4% (inactive) | 13.7% (inactive) | 97.3 | -7% (inactive) | 108 | -0.496 (inactive) | -1.3e-06 (inactive) | 0.00642 (inactive) | 15.5% (inactive) | 11.8% (inactive) |
| Cn1c(Cc2ccccc2)nnc1SCC(=O)N1CCOCC1 | 492 | -0.8% (inactive) | -33% (inactive) | 103 | -74.1% (inactive) | 123 | -0.276 (inactive) | -4.7e-05 (inactive) | 0.00541 (inactive) | 10.3% (inactive) | 13.5% (inactive) |
| COC(=O)c1ccc(NC(=O)CN2CCN(c3ccc(Cl)cc3)CC2)cc1 | 355 | -11.2% (inactive) | 12.9% (inactive) | 101 | 8.1% (inactive) | 91.5 | -0.571 (inactive) | 1.7e-05 (inactive) | 0.00455 (inactive) | 20.2% (inactive) | 21.5% (inactive) |
| Nc1c(S(=O)(=O)c2cccs2)c2nc3ccccc3nc2n1CC1CCCO1 (stereo not drawn) | 667 | -7.3% (inactive) | -6% (inactive) | 117 | -71.1% (inactive) | 141 | -0.0861 (active) | 2.8e-06 (inactive) | 0.00409 (inactive) | 10.7% (inactive) | 35.1% (inactive) |

Reference: PubChem BioAssay
